# Source: PubChem BioAssay
# ANO1 activ = activators or potentiators of mouse TMEM16A chloride channel; Q8BHY3; HEK293 TMEM16A/YFP-H148Q/I152L, iodide quench fluorescence; active compounds read low; B-score at 10 µM; 340,000 tested, 0.3% active; AID 623877;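 active = fluorescence-ratio B-score plate-corrected deviation score at least 3 library SD below zero, with starting fluorescence score within 5 deviations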;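 also: channel opened by trigger with iodide after compound preincubation; score built on the fluorescence ratio of max minus min over baseline; more negative score means more quench and so TMEM16A activation or potentiation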
# CHT PAM = allosteric activators of human choline transporter CHT. AID 488977. B-score at 10 µM. 310,000 tested, 0.49% active. CHT-expressing cells, membrane potential dye, choline EC20; active compounds read high; LV-AA mutant CHT in HEK293 cells;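 active = initial fluorescence not abnormally high and integrated response B-score, plate-corrected, over 3 SD above library mean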
# TMEM16A inh = inhibitors of mouse TMEM16A calcium-activated chloride channel; Q8BHY3; HEK293 TMEM16A/YFP iodide influx fluorescence, ionomycin; normalized B-score (activity score, 25-100; higher = stronger inhibition) at 10 µM; 310,000 tested, 1.2% active; AID 588511;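 active = ratio plate-corrected score three or more library SD toward inhibition, starting fluorescence score within five deviations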;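 also: score derived from kinetic fluorescence span divided by baseline fluorescence per well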
# CHT inh = inhibitors of human choline transporter CHT; Q9GZV3; CHT-expressing cells, membrane potential dye, choline response; active compounds read low; B-score at 10 µM; 310,000 tested, 0.86% active; AID 488975;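 active = B-score over 3 SD under the library average, and starting fluorescence ratio not unusually high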;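 also: choline stimulus applied at its EC90 after an EC20 pre-addition; B-score computed on integrated fluorescence ratio after choline addition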
# CHT inh conf = confirmation of human choline transporter CHT inhibitors. CHT activity remaining % of control (active compounds read low), % at 10 µM. shares compounds with CHT inh. CHT-expressing cells, choline membrane potential dye; LV-to-AA substituted CHT, HEK293 cells. 2,400 tested, 70% active. AID 493221;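 active = choline transporter activity left, mean of duplicates at 10 µM, below buffer-only control mean minus 3 SD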;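 also: depolarization triggered by choline at its EC90 following an EC20 pre-addition; 0% = hemicholinium-3 full block and 100% = buffer-only control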
# HEK293 MPD ctr = counter-screen for CHT inhibitors: effect in parental HEK293 cells; shares compounds with CHT inh; membrane potential dye, choline response; active = decrease or increase beyond buffer ±3SD; membrane potential ratio readout (active if shifted either direction beyond buffer ±3SD; no single direction) at 10 µM; 2,400 tested, 4% active;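 also: parental cells lack the transporter so any hit is non-specific; ratio is peak minus trough fluorescence over baseline after EC90 choline challenge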
# * hit, by the source's call; i = inactive; x = no result given. Compounds with a hit are over-represented: about 2.3% of the library has one in this group of screens.
SMILES,ANO1 activ,CHT PAM,TMEM16A inh,CHT inh,CHT inh conf,HEK293 MPD ctr
O=C1Nc2cc(C(=O)NCCCN3CCCC3)ccc2S/C1=C\c1ccccc1,i,i,i,-10.7*,24.4%*,i
O=C(CN1CCN(Cc2ccccc2Cl)C1=O)NC1CCCCCCC1,i,i,i,-5.16*,i,i
Cn1c(=NCC(O)COc2ccccc2)sc2ccccc21 (configuration not stated),i,i,i,-18.8*,8.9%*,i
CCn1c(COc2ccc(=O)n(-c3ccccc3)n2)nnc1SCc1ccc(OC)cc1,i,i,i,-5.35*,i,i
CC(C)(C)OC(=O)NCCc1nnc(SCc2c(Cl)cccc2Cl)o1,i,i,i,i,x,x
COC(=O)c1cc(Br)ccc1NC(=O)CSCc1c(C)noc1C,i,x,x,x,x,x
COc1cc(C(=O)Nc2scc(-c3ccc(C)cc3)c2C(=O)O)cc(OC)c1OC,i,i,i,-6.56*,56.4%*,i
O=C(C[C@@H]1C/C=C\CC[C@H](Cc2ccc(F)cc2)C(=O)OC[C@@H]2CCCN2C1=O)NCCO,i,x,x,x,x,x
CN(C)CCn1c(=S)[nH]c2ccccc2c1=O,i,i,i,-7.87*,28.5%*,i
Cc1cc(N2CCN(c3ccccn3)CC2)n2nc(C)nc2n1,i,i,i,i,x,x
CC1CCCCC1NC(=O)c1ccc2c(c1)[nH]c(=O)n2C1CCCC1 (configuration not stated),i,i,i,-9.85*,40.0%*,i
CC(=O)OC1CC2(C)C(=O)CCC2C2CCc3cc(O)ccc3C12 (configuration not stated),i,i,i,-8.13*,28.4%*,i
COc1ccc(C(=O)N2CCc3cc(OC)c(OC)cc3C2c2ccc(OC)c(OC)c2)cc1OC (configuration not stated),i,i,i,i,x,x
CCCc1cc(=O)[nH]c(SCc2cc(C(=O)OC)c(C)o2)n1,i,i,i,-5.98*,i,i
CC(C)Oc1ccc(CN2CCC(n3nccc3NC(=O)CCc3ccccc3)CC2)cc1,i,i,i,i,x,x
CC(C)(C)C(=O)Oc1cccc(Nc2ncnc3ccccc23)c1,i,i,25*,-5.01*,61.2%*,i
CC1CCN(c2nc3nonc3nc2Nc2ccc(F)cc2)CC1,i,i,i,-5.44*,i,i
COC(=O)C1CCCCN1C(=O)c1cc(COc2cccc3cccnc23)on1 (configuration not stated),i,i,i,i,x,x
COc1cccc(/C=N/NC(=O)C(=O)NCc2cccnc2)c1OC,i,i,i,-5.94*,i,i
COC(=O)c1c(C)[nH]c(C(=O)OCc2csc(CC(=O)Nc3ccccc3C)n2)c1C,i,x,x,x,x,x
OC(CNC1Cc2ccccc2C1)c1ccccc1 (configuration not stated),i,i,i,-5.23*,51.7%*,i
O=C(CNC(=O)c1ccc(Cl)cc1)OCn1nnc2ccccc2c1=O,i,x,x,x,x,x
Cc1cc(NC(=O)c2ccc(Cl)cc2)c(C)cc1O,i,i,i,i,x,x
Cc1cccc(C)c1NC(=O)CN(C)C(=O)[C@H](C)NC(=O)c1ccco1,i,x,x,x,x,x
Cc1c(OCC(=O)N[C@@H](Cc2c[nH]c3ccccc23)C(=O)O)ccc2c1oc(=O)c1ccccc12,i,i,i,i,x,x
SMILES,ANO1 activ,CHT PAM,TMEM16A inh,CHT inh,CHT inh conf,HEK293 MPD ctr
CCn1nc([N+](=O)[O-])c(C(C#N)c2nc3cc(C(F)(F)F)ccc3s2)c(Cl)c1=O (configuration not stated),i,i,i,i,x,x
COc1ccc(-c2cn3nc(SCC(=O)NCC4CCCO4)ccc3n2)cc1 (configuration not stated),i,i,i,i,x,x
CC1CCCCC1NC(=O)CCn1ccc2cc(S(=O)(=O)N3CCCC3)ccc21 (configuration not stated),i,i,i,-6.15*,40.8%*,i
O=C(O)c1cnn(-c2nc(-c3ccc(Br)cc3)cs2)c1C(F)(F)F,i,i,i,-8.92*,i,i
Cn1c(=O)c(/C=C/c2ccccc2)nc2ccccc21,i,i,i,i,x,x
CC1CCC(NC(=O)c2cc(C3CC3)nn2-c2ccccc2)CC1 (configuration not stated),i,x,x,x,x,x
O=c1[nH]cc(N=Cc2cc(Cl)cc(Cl)c2O)c(=O)[nH]1,i,i,i,-12.6*,51.4%*,i
O=C(Nc1ccc(S(=O)(=O)NCC2CCCO2)cc1)c1ccc(Cl)cc1[N+](=O)[O-] (configuration not stated),i,i,i,-15.9*,0.4%*,i
Cc1ccc(-n2cc(CN3CCN(Cc4nccn4C)CC3)c(-c3cccc(C)c3)n2)cc1,i,i,i,-5.63*,26.8%*,i
O=C(O)c1cccc2c1/C(=N/Nc1ccc([N+](=O)[O-])cc1[N+](=O)[O-])c1ccccc1-2,i,i,i,-6.19*,69.1%*,i
CCOc1ccc(NS(=O)(=O)c2ccc(NC(=S)NC(=O)C(C)C)cc2)cc1,i,i,i,i,x,x
COc1ccccc1NS(=O)(=O)c1ccc(O)c(C(=O)OCC(=O)c2ccc(Cl)cc2Cl)c1,i,i,i,-5.33*,62.2%*,i
CCCCCCCC(=O)N1CCN(c2cc3c(cc2F)c(=O)c(C(=O)O)cn3CC)CC1,i,i,i,i,x,x
COc1ccc(C(CNC(=O)c2cccc(S(=O)(=O)Nc3ccc(C)cc3)c2)N2CCCCC2)cc1 (configuration not stated),i,i,i,-13.6*,11.6%*,i
CC(C)=CCN1CCN(Cc2cn(C(C)C)c3ccccc23)CC1CCO (configuration not stated),i,i,i,-4.98*,39.8%*,i
Cc1cc(NC(=O)c2ccc(F)cc2)n(-c2ccccn2)n1,i,i,i,i,x,x
Cc1ccc(NC(=O)COC(=O)CN2C(=O)COc3ccccc32)cc1,i,i,i,-4.96*,43.0%*,i
O=C(CN1C(=O)NC2(CCCCCCC2)C1=O)NCc1ccc(Cl)cc1,i,x,x,x,x,x
COc1ccc(-c2cc(C(=O)NCCCN3CCOCC3)c3cc(C(C)C)ccc3n2)cc1,i,i,i,-7.41*,50.5%*,i
COc1cccc(NC2=C(NCCO)C(=O)c3ccccc3C2=O)c1,i,i,i,i,x,x
Cc1cc(C)n2c(SCC(=O)NC3CCCCC3C)nnc2n1 (configuration not stated),i,i,i,-5.39*,70.5%*,i
COc1ccc2sc(-c3ccc(SC)cc3)c(-c3ccc(O)cc3)c2c1,i,x,x,x,x,x
